PubChem BioAssay (NCI)
This is part of a sample that, as a whole, favours compounds with a hit. Of some 83,000 tested, about 20% had one in any assay.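 Treatment: one concentration, 48 hours, 96-well format. Scoring: percent growth, with anything below 10 considered active.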 Active and inactive are the calls of the source.

Legend:
Test in all cases: NCI-60 one-dose screen, 48 h (100 = growth as untreated, 0 = no growth, -100 = all killed)
Settings in all cases: 10 µM unless noted
DU-145 prostate = test system: DU-145 prostate
K-562 leukemia = test system: K-562 leukemia
MALME-3M melanoma = test system: MALME-3M melanoma
MDA-MB-231 breast = test system: MDA-MB-231 breast
RXF 393 renal = test system: RXF 393 renal
SF-268 CNS = test system: SF-268 CNS
SF-295 CNS = test system: SF-295 CNS
SF-539 CNS = test system: SF-539 CNS
UACC-257 melanoma = test system: UACC-257 melanoma
M14 melanoma = test system: M14 melanoma
HCT-15 colon = test system: HCT-15 colon
SNB-75 CNS = test system: SNB-75 CNS
SNB-19 CNS = test system: SNB-19 CNS
U251 CNS = test system: U251 CNS
PC-3 prostate = test system: PC-3 prostate
SK-MEL-5 melanoma = test system: SK-MEL-5 melanoma
UACC-62 melanoma = test system: UACC-62 melanoma
LOX IMVI melanoma = test system: LOX IMVI melanoma
SK-MEL-28 melanoma = test system: SK-MEL-28 melanoma
HT29 colon = test system: HT29 colon

Measured: growth

Cc1cc[c-]cc1.Fc1c[c-]c(-c2ccccn2)c(F)c1.[Pt+2].c1ccc(P(C[PH+](c2ccccc2)c2ccccc2)c2ccccc2)cc1
active: K-562 leukemia 8.02% | MALME-3M melanoma -15.8% | MDA-MB-231 breast -9.05% | SF-268 CNS 9.02% | SF-295 CNS 6.93% | UACC-257 melanoma -12.1% | SNB-75 CNS 4.48% | SK-MEL-5 melanoma -94.9% | UACC-62 melanoma 9.82%
inactive: DU-145 prostate 17.5% | RXF 393 renal 23.1% | SF-539 CNS 21.5% | M14 melanoma 22% | HCT-15 colon 47% | SNB-19 CNS 17.5% | U251 CNS 12.9% | PC-3 prostate 11.2% | LOX IMVI melanoma 18.5% | SK-MEL-28 melanoma 36.4%

COc1ccc(C2=NN(C(=O)c3cc(OC)c(OC)c(OC)c3)C(c3ccc(Cl)cc3)C2)cc1OC (stereo unspecified)
inactive: MALME-3M melanoma 63.1% | MDA-MB-231 breast 47.6% | RXF 393 renal 22.6% | SF-268 CNS 37.6% | UACC-257 melanoma 54.5% | SNB-75 CNS 21.9% | SNB-19 CNS 29.1% | U251 CNS 24% | PC-3 prostate 26.5% | UACC-62 melanoma 31.1% | LOX IMVI melanoma 31.3% | SK-MEL-28 melanoma 46.1%
active: DU-145 prostate 7.23% | K-562 leukemia 4.27% | SF-295 CNS -4.6% | SF-539 CNS -3.19% | M14 melanoma 6.09% | HCT-15 colon 9.3% | SK-MEL-5 melanoma 9.51%

CCOC(=O)c1c2c(n3ccc(NC(=O)OC(C)(C)C)cc13)C(=O)c1ncccc1C2=O
active: DU-145 prostate -30.2% | K-562 leukemia -23.9% | MALME-3M melanoma -21.6% | MDA-MB-231 breast 2.02% | RXF 393 renal -38.4% | SF-268 CNS -16.7% | SF-295 CNS -67.1% | SF-539 CNS -45.9% | UACC-257 melanoma -40.9% | M14 melanoma -55.8% | HCT-15 colon -69.5% | SNB-75 CNS -32.2% | SNB-19 CNS -54.4% | U251 CNS -80.8% | PC-3 prostate -1.36% | SK-MEL-5 melanoma -96% | UACC-62 melanoma -75.8% | LOX IMVI melanoma -68.8% | SK-MEL-28 melanoma -18.4%

CN(C)CC1C(=O)O[C@H]2[C@H]1CC/C(COC(=O)c1cc3ccccc3[nH]1)=C\CC[C@@]1(C)O[C@@H]21 (stereo partly specified)
active: DU-145 prostate -17.7% | K-562 leukemia -11.4% | MALME-3M melanoma -44.2% | MDA-MB-231 breast -41.2% | RXF 393 renal -72.2% | SF-268 CNS -59.7% | SF-539 CNS -37.7% | UACC-257 melanoma -86% | M14 melanoma -62.3% | HCT-15 colon -57.9% | SNB-75 CNS -59.6% | U251 CNS -60.9% | PC-3 prostate -23.7% | SK-MEL-5 melanoma -98.6% | UACC-62 melanoma -52% | LOX IMVI melanoma -92.7% | SK-MEL-28 melanoma -59.1%
inactive: SF-295 CNS 32.4% | SNB-19 CNS 49.5%

CN(C)CCC=C1c2ccccc2C(C)(C)c2ccccc21
inactive: DU-145 prostate 35.9% | K-562 leukemia 32.7% | MALME-3M melanoma 78.9% | MDA-MB-231 breast 75% | RXF 393 renal 66.4% | SF-268 CNS 95.9% | SF-295 CNS 67.2% | SF-539 CNS 61.2% | UACC-257 melanoma 24.2% | M14 melanoma 11.6% | HCT-15 colon 83.9% | SNB-75 CNS 79.3% | U251 CNS 78.9% | PC-3 prostate 55.5% | SK-MEL-5 melanoma 64.3% | UACC-62 melanoma 71.2% | LOX IMVI melanoma 69.6% | SK-MEL-28 melanoma 54.5%

COCN1CCC2N(COC)CCC3N(COC)CCC1N23 (stereo unspecified)
inactive: DU-145 prostate 111% | K-562 leukemia 111% | MALME-3M melanoma 134% | MDA-MB-231 breast 94.1% | RXF 393 renal 112% | SF-268 CNS 104% | SF-295 CNS 113% | SF-539 CNS 101% | UACC-257 melanoma 98.8% | M14 melanoma 98% | HCT-15 colon 104% | SNB-75 CNS 90.8% | SNB-19 CNS 93.6% | U251 CNS 102% | PC-3 prostate 102% | SK-MEL-5 melanoma 109% | UACC-62 melanoma 94.3% | LOX IMVI melanoma 101% | SK-MEL-28 melanoma 106%

CCCCCCCCCCCCCCCCCCOc1ccccc1CC(=O)OCCC[N+](C)(C)C
active: RXF 393 renal -18.2%
inactive: DU-145 prostate 60.5% | K-562 leukemia 37.4% | MALME-3M melanoma 52.7% | MDA-MB-231 breast 45.9% | SF-268 CNS 53.2% | SF-295 CNS 75.4% | SF-539 CNS 52.1% | UACC-257 melanoma 84.7% | M14 melanoma 46.3% | HCT-15 colon 78.7% | SNB-75 CNS 40.6% | SNB-19 CNS 34.2% | U251 CNS 24.2% | PC-3 prostate 36.8% | SK-MEL-5 melanoma 43.2% | UACC-62 melanoma 54.2% | LOX IMVI melanoma 36.4% | SK-MEL-28 melanoma 66.8%

O=S(=O)(Nc1cccc(Cl)c1)c1ccc(-c2cnc(C3CC3)o2)cc1
inactive: DU-145 prostate 20.4% | MALME-3M melanoma 58.2% | MDA-MB-231 breast 23.3% | RXF 393 renal 13.8% | SF-268 CNS 51% | SF-295 CNS 15.5% | UACC-257 melanoma 63.8% | M14 melanoma 16.2% | HCT-15 colon 23.9% | SNB-19 CNS 24.1% | U251 CNS 22.9% | PC-3 prostate 26.3% | SK-MEL-5 melanoma 16.4% | UACC-62 melanoma 29.2% | LOX IMVI melanoma 35.4% | SK-MEL-28 melanoma 68.4%
active: K-562 leukemia 9.52% | SF-539 CNS -0.0211% | SNB-75 CNS -25.8%

Cc1ccc(/C=C/c2c(C(=O)/C=C/c3ccc(Cl)cc3)c(C)nc3ccccc23)cc1
inactive: SF-268 CNS 38.1% | SNB-75 CNS 68.8% | PC-3 prostate 11.6%
active: DU-145 prostate -38.8% | K-562 leukemia 5.31% | MALME-3M melanoma -31.2% | MDA-MB-231 breast -24.2% | RXF 393 renal -66.4% | SF-295 CNS -29.3% | SF-539 CNS -85.5% | UACC-257 melanoma 8.99% | M14 melanoma -0.212% | HCT-15 colon -39.9% | SNB-19 CNS -21.4% | U251 CNS -36.9% | SK-MEL-5 melanoma -40.6% | UACC-62 melanoma -32.8% | LOX IMVI melanoma -91%

O=C1c2cccc(NCCN=Cc3cc([N+](=O)[O-])ccc3O)c2C(=O)c2c(NCCN=Cc3cc([N+](=O)[O-])ccc3O)cccc21
inactive: DU-145 prostate 67% | K-562 leukemia 28.6% | MALME-3M melanoma 85.1% | MDA-MB-231 breast 58.9% | RXF 393 renal 74.5% | SF-268 CNS 40% | SF-295 CNS 73% | SF-539 CNS 70.8% | UACC-257 melanoma 104% | M14 melanoma 102% | HCT-15 colon 82% | SNB-75 CNS 65.9% | SNB-19 CNS 50.4% | U251 CNS 44.5% | PC-3 prostate 50% | SK-MEL-5 melanoma 92.1% | UACC-62 melanoma 90.2% | LOX IMVI melanoma 58.6% | SK-MEL-28 melanoma 102%

N#C/C(=C\c1ccc(Br)cc1)n1nnc2cc(F)c(F)cc21
inactive: DU-145 prostate 15.6% | MALME-3M melanoma 65.7% | MDA-MB-231 breast 15% | SF-268 CNS 33.8% | SF-295 CNS 98.6% | UACC-257 melanoma 50.6% | M14 melanoma 18.1% | HCT-15 colon 11.1% | SNB-75 CNS 12.8% | U251 CNS 30% | PC-3 prostate 31.2% | SK-MEL-5 melanoma 44.8% | UACC-62 melanoma 13.3% | SK-MEL-28 melanoma 42.8%
active: K-562 leukemia 9.36% | RXF 393 renal 2.12% | SF-539 CNS -2.33% | LOX IMVI melanoma -49.1%

N#Cc1c(N)nc(NCCO)nc1-c1ccc(F)cc1
inactive: DU-145 prostate 113% | K-562 leukemia 91.4% | MALME-3M melanoma 108% | MDA-MB-231 breast 104% | RXF 393 renal 93.5% | SF-268 CNS 103% | SF-295 CNS 99.1% | SF-539 CNS 98.6% | UACC-257 melanoma 90.6% | M14 melanoma 105% | HCT-15 colon 99.9% | SNB-75 CNS 79.2% | U251 CNS 90.2% | PC-3 prostate 92.9% | SK-MEL-5 melanoma 95% | UACC-62 melanoma 95% | LOX IMVI melanoma 90.8% | SK-MEL-28 melanoma 112%

CCOc1ccccc1-c1cc(-c2cccs2)c(C#N)c(=O)[nH]1
inactive: DU-145 prostate 111% | K-562 leukemia 48.6% | MALME-3M melanoma 84.9% | MDA-MB-231 breast 89% | RXF 393 renal 79.6% | SF-268 CNS 92.5% | SF-295 CNS 93.6% | SF-539 CNS 87.3% | UACC-257 melanoma 101% | M14 melanoma 85.1% | HCT-15 colon 56.8% | SNB-75 CNS 45.8% | SNB-19 CNS 86.1% | U251 CNS 88.6% | PC-3 prostate 84.5% | SK-MEL-5 melanoma 85.8% | UACC-62 melanoma 63.7% | LOX IMVI melanoma 86.6% | SK-MEL-28 melanoma 94.6%

COC(=O)CCC1=C(C)C2=NC1=CC1=NC(=CC3=NC(=Cc4[nH]c(/c(=C(/C)O)c4C)=C2)C(C(C)=O)=C3C)C(C)=C1CCC(=O)OC
inactive: DU-145 prostate 110% | K-562 leukemia 112% | MALME-3M melanoma 96% | MDA-MB-231 breast 103% | RXF 393 renal 112% | SF-268 CNS 98.9% | SF-295 CNS 104% | SF-539 CNS 97.7% | UACC-257 melanoma 90.3% | M14 melanoma 108% | HT29 colon 107% | SNB-75 CNS 90.6% | SNB-19 CNS 97.3% | U251 CNS 98.9% | PC-3 prostate 83.7% | SK-MEL-5 melanoma 103% | UACC-62 melanoma 97.2% | LOX IMVI melanoma 96%
